Experiments:
Experiment in all cases: DAPPL (digital affinity profiling via proximity ligation, sequencing); 10 mM Tris-HCl pH 7.5, 50 mM NaCl, 1 mM DTT, 4% glycerol, room temperature, 30 min; GST-TFs on glutathione beads, 16-mer random dsDNA library, 0.1% formaldehyde crosslink after washing; high values mean tight binding
FLI1 = target: T1, FLI1 (Homo sapiens, UniProt Q01543 1-452); conditions: protein: recombinant; tags: N-terminal GST; dsDNA, one strand shown
T1 sequence: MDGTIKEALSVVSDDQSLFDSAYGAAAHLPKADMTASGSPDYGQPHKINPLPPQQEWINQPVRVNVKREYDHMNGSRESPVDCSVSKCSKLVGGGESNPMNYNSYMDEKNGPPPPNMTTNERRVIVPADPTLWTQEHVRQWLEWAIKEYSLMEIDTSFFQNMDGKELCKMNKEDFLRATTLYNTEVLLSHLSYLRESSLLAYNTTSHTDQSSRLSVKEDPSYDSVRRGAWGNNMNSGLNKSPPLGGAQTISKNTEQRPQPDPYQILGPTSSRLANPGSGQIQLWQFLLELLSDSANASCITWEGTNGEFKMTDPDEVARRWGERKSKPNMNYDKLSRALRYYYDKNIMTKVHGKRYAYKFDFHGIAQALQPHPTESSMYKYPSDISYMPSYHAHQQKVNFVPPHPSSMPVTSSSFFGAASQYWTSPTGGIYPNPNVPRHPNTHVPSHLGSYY
Outline: (§1)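 Human transcription factors carrying a GST fusion were produced in yeast, bound to glutathione beads, tagged with DNA barcodes and pooled together with a tag-only sample. Each pool was held with 200 nmole of a random double-stranded 16-mer DNA library in Tris/NaCl/DTT/glycerol buffer for 30 min at room temperature, then washed, crosslinked in 0.1% formaldehyde, proximity-ligated with BsaI/T4 ligase (1 h, 37 °C), PCR-amplified and sequenced on an Illumina NextSeq500. Binding signal is the read frequency of each hexamer for a given factor divided by its frequency in the tag-only sample.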

ELK1 = target: T2, ELK1 (Homo sapiens, UniProt P19419 1-428); conditions: protein: recombinant; tags: N-terminal GST; dsDNA, one strand shown
T2 sequence: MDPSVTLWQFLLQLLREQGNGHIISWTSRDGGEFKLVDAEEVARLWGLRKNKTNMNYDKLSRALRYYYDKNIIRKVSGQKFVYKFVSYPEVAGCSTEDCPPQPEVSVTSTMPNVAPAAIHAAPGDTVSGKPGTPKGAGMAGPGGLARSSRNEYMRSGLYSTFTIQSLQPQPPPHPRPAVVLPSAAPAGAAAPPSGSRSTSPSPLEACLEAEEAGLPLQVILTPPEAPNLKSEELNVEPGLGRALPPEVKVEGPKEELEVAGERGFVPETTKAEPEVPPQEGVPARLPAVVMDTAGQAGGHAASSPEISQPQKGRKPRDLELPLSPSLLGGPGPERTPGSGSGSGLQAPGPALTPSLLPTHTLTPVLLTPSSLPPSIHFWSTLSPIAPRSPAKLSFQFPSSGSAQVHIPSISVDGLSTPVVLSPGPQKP
Outline: as §1

GABPA = target: T3, GABPA (Homo sapiens, UniProt Q06546 1-454); conditions: protein: recombinant; tags: N-terminal GST; dsDNA, one strand shown
T3 sequence: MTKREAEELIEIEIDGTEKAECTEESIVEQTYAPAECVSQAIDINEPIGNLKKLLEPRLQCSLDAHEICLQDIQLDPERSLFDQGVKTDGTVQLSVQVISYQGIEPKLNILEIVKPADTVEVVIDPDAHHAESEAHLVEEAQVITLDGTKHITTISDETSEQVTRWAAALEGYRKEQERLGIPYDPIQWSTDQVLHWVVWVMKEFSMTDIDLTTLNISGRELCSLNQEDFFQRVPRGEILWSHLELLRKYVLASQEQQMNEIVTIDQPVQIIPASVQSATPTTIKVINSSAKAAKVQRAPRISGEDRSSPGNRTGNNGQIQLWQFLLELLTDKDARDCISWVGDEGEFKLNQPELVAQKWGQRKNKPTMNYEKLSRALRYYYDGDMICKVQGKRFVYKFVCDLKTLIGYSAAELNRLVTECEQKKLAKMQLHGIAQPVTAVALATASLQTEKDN
Outline: as §1

ERG = target: T4, ERG (Homo sapiens, UniProt P11308 1-479); conditions: protein: recombinant; tags: N-terminal GST; dsDNA, one strand shown
T4 sequence: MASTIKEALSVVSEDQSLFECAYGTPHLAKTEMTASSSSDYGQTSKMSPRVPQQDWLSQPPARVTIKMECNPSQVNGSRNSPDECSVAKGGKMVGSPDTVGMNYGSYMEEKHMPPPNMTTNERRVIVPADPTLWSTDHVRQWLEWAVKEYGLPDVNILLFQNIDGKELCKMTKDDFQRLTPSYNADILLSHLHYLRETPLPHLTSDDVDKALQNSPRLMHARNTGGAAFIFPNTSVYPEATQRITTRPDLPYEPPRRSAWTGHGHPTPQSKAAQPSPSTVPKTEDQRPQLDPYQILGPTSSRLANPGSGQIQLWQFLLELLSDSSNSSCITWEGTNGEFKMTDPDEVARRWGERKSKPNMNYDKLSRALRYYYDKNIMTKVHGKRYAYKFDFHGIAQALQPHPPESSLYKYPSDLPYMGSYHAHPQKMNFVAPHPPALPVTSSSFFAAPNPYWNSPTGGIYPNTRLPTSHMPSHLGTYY
Outline: as §1

ELF1 = ELF1 (Homo sapiens, UniProt P32519 1-619); conditions: protein: recombinant; tags: N-terminal GST; dsDNA, one strand shown
ELF1, sequence (P32519 whole entry): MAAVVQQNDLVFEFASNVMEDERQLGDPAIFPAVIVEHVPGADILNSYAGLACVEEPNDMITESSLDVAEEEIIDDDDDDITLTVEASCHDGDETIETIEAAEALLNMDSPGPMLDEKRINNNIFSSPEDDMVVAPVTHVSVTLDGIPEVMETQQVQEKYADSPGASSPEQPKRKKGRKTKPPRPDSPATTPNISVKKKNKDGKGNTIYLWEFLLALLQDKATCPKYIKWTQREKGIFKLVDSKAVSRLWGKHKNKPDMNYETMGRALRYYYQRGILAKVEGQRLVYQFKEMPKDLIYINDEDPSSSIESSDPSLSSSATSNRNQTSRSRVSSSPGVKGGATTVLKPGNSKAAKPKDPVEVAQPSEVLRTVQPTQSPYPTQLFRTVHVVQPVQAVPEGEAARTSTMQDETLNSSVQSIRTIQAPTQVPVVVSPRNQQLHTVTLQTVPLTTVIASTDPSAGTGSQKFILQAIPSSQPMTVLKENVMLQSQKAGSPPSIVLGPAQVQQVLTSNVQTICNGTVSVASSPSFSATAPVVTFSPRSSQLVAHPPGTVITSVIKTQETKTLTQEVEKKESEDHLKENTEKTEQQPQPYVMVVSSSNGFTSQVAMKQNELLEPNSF
Outline: as §1

EHF = target: T5, EHF (Homo sapiens, UniProt Q9NZC4 1-300); conditions: protein: recombinant; tags: N-terminal GST; dsDNA, one strand shown
T5 sequence: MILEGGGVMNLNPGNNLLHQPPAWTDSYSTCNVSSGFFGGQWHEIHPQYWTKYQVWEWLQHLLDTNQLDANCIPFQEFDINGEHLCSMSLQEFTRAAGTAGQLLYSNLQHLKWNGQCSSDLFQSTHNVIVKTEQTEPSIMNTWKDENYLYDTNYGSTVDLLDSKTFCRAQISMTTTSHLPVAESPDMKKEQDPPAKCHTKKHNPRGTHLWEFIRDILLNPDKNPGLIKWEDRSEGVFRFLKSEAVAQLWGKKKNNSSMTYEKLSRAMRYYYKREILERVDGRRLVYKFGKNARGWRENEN
Outline: as §1

SPI1 = SPI1 (Homo sapiens, UniProt P17947 1-270); conditions: protein: recombinant; tags: N-terminal GST; dsDNA, one strand shown
Outline: as §1

SPIB = SPIB (Homo sapiens, UniProt Q01892 1-262); conditions: protein: recombinant; tags: N-terminal GST; dsDNA, one strand shown
SPIB, sequence (Q01892 whole entry): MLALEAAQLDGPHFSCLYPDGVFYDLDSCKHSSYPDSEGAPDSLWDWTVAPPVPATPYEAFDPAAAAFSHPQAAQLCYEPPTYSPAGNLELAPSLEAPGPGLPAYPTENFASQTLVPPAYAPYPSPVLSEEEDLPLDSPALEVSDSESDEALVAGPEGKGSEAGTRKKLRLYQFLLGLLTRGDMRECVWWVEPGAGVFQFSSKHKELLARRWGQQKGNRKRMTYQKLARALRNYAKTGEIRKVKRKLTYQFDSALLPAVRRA
Outline: as §1

ELK3 = target: T6, ELK3 (Homo sapiens, UniProt P41970 1-407); conditions: protein: recombinant; tags: N-terminal GST; dsDNA, one strand shown
T6 sequence: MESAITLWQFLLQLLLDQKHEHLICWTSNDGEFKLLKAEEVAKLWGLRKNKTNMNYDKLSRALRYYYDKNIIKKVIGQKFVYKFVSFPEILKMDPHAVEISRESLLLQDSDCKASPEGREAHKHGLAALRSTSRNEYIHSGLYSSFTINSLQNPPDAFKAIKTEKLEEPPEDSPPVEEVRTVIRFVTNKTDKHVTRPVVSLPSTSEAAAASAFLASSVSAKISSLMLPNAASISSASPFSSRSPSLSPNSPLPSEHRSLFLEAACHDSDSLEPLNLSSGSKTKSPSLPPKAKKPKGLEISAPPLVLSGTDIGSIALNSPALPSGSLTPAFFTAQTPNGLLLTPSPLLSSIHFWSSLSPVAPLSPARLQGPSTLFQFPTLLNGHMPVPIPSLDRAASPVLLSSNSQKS
Outline: as §1

FEV = target: T7, FEV (Homo sapiens, UniProt Q99581 1-238); conditions: protein: recombinant; tags: N-terminal GST; dsDNA, one strand shown
T7 sequence: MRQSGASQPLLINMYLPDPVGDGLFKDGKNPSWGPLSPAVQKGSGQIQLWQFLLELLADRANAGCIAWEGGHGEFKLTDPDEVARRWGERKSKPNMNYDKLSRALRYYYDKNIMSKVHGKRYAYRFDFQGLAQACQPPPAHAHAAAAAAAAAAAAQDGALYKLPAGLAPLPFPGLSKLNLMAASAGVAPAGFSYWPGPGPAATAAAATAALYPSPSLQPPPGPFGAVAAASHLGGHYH
Outline: as §1

ETV5 = ETV5 (Homo sapiens, UniProt P41161 1-510); conditions: protein: recombinant; tags: N-terminal GST; dsDNA, one strand shown
ETV5, sequence (P41161 whole entry): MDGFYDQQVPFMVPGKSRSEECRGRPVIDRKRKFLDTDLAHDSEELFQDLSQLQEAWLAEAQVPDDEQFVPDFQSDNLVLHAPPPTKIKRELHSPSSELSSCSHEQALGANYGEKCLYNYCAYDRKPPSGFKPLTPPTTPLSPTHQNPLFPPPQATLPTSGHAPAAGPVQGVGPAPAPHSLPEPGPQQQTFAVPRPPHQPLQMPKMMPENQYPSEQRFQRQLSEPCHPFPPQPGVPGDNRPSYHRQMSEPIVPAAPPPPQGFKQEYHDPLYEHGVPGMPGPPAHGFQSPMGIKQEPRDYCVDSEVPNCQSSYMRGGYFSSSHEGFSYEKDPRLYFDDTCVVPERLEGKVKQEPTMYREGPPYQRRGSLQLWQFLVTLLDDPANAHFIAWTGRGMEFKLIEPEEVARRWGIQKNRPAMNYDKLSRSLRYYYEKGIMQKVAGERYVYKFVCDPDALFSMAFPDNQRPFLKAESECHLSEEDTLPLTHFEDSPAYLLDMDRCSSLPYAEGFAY
Outline: as §1

HSF1 = HSF1 (Homo sapiens, UniProt Q00613 1-529); conditions: protein: recombinant; tags: N-terminal GST; chain copies: 3; dsDNA, one strand shown
HSF1, sequence (Q00613 whole entry): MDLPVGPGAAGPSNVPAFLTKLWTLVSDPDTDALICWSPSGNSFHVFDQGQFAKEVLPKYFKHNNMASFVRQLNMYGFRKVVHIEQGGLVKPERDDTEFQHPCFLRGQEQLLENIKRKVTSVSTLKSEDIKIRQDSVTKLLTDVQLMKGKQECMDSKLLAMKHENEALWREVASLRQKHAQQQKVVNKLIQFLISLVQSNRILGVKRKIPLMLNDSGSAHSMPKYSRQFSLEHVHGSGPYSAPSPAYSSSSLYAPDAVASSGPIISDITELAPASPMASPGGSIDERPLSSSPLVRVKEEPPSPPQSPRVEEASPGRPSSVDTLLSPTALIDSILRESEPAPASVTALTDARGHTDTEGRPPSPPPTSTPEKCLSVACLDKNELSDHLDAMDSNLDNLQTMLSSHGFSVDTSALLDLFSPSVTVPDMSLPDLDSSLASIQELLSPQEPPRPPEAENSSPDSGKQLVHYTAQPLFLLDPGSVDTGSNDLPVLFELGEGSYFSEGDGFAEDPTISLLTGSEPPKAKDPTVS
Outline: as §1

SPIC = target: T8, SPIC (Homo sapiens, UniProt Q8N5J4 1-248); conditions: protein: recombinant; tags: N-terminal GST; dsDNA, one strand shown
T8 sequence: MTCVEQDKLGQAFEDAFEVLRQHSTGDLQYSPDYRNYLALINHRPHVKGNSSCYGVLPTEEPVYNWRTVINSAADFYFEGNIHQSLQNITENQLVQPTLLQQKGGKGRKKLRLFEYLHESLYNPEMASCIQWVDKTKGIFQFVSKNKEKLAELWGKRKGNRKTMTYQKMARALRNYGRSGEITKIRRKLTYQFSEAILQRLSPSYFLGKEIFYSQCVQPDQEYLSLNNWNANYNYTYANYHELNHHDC
Outline: as §1

ELF4 = ELF4 (Homo sapiens, UniProt Q99607 1-663); conditions: protein: recombinant; tags: N-terminal GST; dsDNA, one strand shown
ELF4, sequence (Q99607 whole entry): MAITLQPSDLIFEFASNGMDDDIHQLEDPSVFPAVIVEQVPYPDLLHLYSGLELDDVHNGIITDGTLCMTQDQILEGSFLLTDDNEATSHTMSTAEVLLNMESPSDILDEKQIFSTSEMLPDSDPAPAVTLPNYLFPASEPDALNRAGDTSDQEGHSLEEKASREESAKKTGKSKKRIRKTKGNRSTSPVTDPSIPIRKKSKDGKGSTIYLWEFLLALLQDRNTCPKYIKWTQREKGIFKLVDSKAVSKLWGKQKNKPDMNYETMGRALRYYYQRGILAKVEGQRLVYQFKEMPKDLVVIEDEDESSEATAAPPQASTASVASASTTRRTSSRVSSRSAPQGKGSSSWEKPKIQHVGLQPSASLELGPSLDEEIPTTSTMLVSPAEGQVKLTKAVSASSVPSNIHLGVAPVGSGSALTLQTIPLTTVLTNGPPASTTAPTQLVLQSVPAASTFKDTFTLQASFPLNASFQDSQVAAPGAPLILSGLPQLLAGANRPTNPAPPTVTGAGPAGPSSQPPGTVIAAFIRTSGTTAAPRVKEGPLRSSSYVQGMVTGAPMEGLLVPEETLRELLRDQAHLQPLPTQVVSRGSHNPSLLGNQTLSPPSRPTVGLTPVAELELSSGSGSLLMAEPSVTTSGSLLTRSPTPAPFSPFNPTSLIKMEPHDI
Outline: as §1

ELK4 = target: T9, ELK4 (Homo sapiens, UniProt P28324-2 1-405); conditions: protein: recombinant; tags: N-terminal GST; dsDNA, one strand shown
T9 sequence: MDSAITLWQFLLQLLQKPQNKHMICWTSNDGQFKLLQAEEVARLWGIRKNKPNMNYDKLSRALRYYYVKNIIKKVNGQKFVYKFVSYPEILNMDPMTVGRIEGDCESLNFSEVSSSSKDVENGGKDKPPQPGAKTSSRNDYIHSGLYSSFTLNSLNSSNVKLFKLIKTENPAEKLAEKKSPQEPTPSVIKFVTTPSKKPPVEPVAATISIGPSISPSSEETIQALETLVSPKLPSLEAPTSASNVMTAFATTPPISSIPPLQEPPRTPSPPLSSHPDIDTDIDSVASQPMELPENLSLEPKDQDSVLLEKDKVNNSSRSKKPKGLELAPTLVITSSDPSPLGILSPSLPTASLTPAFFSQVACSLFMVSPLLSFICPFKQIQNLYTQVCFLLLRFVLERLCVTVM
Outline: as §1

ETV2 = target: T10, ETV2 (Homo sapiens, UniProt O00321 1-342); conditions: protein: recombinant; tags: N-terminal GST; dsDNA, one strand shown
T10 sequence: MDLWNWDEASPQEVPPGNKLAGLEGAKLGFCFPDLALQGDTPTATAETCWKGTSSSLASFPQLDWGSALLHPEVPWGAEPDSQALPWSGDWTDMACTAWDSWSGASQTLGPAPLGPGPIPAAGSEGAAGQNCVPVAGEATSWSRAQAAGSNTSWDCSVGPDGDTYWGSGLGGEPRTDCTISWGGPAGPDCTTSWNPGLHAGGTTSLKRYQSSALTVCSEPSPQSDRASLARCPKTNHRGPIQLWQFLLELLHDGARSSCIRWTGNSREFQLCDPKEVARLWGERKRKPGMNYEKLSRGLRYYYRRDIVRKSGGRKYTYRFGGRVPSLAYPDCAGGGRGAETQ
Outline: as §1

ELF3 = target: T11, ELF3 (Homo sapiens, UniProt P78545 1-371); conditions: protein: recombinant; tags: N-terminal GST; dsDNA, one strand shown
T11 sequence: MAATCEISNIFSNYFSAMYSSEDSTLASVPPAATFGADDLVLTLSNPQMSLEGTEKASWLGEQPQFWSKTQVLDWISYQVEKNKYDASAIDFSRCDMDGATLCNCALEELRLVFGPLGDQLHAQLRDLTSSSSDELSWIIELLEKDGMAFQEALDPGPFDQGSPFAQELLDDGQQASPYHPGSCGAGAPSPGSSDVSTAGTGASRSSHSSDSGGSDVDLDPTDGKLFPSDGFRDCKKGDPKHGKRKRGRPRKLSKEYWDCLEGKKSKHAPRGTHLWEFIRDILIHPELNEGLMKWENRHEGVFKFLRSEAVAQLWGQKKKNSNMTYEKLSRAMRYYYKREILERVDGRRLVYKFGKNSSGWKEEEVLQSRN
Outline: as §1

CRX = CRX (Homo sapiens, UniProt O43186 1-299); conditions: protein: recombinant; tags: N-terminal GST; dsDNA, one strand shown
CRX, sequence (O43186 whole entry): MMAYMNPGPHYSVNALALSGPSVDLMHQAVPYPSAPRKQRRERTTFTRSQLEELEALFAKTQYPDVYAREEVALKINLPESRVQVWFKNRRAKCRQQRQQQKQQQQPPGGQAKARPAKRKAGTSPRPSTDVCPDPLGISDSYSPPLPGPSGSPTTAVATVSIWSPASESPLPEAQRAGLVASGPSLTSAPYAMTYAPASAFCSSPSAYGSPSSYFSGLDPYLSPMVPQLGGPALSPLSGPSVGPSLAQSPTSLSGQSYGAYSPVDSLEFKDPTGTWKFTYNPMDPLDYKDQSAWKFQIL
Outline: as §1

ETV1 = ETV1 (Homo sapiens, UniProt P50549 1-477); conditions: protein: recombinant; tags: N-terminal GST; dsDNA, one strand shown
ETV1, sequence (P50549 whole entry): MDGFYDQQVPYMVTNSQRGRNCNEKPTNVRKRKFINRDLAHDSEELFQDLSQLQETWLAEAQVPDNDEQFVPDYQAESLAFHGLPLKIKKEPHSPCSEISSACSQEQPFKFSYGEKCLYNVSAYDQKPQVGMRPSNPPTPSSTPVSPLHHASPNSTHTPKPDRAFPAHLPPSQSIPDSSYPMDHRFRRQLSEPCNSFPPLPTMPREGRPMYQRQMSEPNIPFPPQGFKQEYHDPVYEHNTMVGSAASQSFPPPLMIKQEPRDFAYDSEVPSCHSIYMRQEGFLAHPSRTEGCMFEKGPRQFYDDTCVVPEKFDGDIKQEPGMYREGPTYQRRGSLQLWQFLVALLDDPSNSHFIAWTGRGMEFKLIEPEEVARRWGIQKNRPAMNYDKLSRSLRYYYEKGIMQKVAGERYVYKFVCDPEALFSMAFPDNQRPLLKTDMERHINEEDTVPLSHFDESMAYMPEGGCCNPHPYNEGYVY
Outline: as §1

CTCCCA
binding signal (FLI1): 1.47 fold enrichment (6-mer frequency, TF over GST control)
binding signal (ELK1): 1.33 fold enrichment (6-mer frequency, TF over GST control)
binding signal (GABPA): 1.45 fold enrichment (6-mer frequency, TF over GST control)
binding signal (ERG): 1.38 fold enrichment (6-mer frequency, TF over GST control)
binding signal (ELF1): 1.41 fold enrichment (6-mer frequency, TF over GST control)
binding signal (EHF): 1.39 fold enrichment (6-mer frequency, TF over GST control)
binding signal (SPI1): 1.43 fold enrichment (6-mer frequency, TF over GST control)
binding signal (SPIB): 1.36 fold enrichment (6-mer frequency, TF over GST control)
binding signal (ELK3): 1.34 fold enrichment (6-mer frequency, TF over GST control)
binding signal (FEV): 1.39 fold enrichment (6-mer frequency, TF over GST control)
binding signal (ETV5): 1.37 fold enrichment (6-mer frequency, TF over GST control)
binding signal (HSF1): 1.17 fold enrichment (6-mer frequency, TF over GST control)
binding signal (SPIC): 1.38 fold enrichment (6-mer frequency, TF over GST control)
binding signal (ELF4): 1.4 fold enrichment (6-mer frequency, TF over GST control)
binding signal (ELK4): 1.44 fold enrichment (6-mer frequency, TF over GST control)
binding signal (ETV2): 1.08 fold enrichment (6-mer frequency, TF over GST control)
binding signal (ELF3): 1.36 fold enrichment (6-mer frequency, TF over GST control)
binding signal (CRX): 1.19 fold enrichment (6-mer frequency, TF over GST control)
binding signal (ETV1): 1.32 fold enrichment (6-mer frequency, TF over GST control)

— publication PMC7862700, “An all-to-all approach to the identification of sequence-specific readers for epigenetic DNA modifications on cytosine”
